Measurements: the supplement of paper PMC11732987, “Enantioselective OTUD7B fragment discovery through chemoproteomics screening and high-throughput optimisation” (Communications Chemistry, 2025)

Assays:
Assay in all cases: log2 ratio of Biotin-Ahx-Ub-VS probe labelling (fragment/DMSO); higher = less target engagement (more negative = stronger competition), active = hit call of the paper (q ≤ 0.05, log2 ratio ≤ -1)
Details in all cases: compound concentration: 200 uM; treatment time: 3 h
USP19 = target: T1, USP19 (UniProt O94966)
T1 sequence (whole entry): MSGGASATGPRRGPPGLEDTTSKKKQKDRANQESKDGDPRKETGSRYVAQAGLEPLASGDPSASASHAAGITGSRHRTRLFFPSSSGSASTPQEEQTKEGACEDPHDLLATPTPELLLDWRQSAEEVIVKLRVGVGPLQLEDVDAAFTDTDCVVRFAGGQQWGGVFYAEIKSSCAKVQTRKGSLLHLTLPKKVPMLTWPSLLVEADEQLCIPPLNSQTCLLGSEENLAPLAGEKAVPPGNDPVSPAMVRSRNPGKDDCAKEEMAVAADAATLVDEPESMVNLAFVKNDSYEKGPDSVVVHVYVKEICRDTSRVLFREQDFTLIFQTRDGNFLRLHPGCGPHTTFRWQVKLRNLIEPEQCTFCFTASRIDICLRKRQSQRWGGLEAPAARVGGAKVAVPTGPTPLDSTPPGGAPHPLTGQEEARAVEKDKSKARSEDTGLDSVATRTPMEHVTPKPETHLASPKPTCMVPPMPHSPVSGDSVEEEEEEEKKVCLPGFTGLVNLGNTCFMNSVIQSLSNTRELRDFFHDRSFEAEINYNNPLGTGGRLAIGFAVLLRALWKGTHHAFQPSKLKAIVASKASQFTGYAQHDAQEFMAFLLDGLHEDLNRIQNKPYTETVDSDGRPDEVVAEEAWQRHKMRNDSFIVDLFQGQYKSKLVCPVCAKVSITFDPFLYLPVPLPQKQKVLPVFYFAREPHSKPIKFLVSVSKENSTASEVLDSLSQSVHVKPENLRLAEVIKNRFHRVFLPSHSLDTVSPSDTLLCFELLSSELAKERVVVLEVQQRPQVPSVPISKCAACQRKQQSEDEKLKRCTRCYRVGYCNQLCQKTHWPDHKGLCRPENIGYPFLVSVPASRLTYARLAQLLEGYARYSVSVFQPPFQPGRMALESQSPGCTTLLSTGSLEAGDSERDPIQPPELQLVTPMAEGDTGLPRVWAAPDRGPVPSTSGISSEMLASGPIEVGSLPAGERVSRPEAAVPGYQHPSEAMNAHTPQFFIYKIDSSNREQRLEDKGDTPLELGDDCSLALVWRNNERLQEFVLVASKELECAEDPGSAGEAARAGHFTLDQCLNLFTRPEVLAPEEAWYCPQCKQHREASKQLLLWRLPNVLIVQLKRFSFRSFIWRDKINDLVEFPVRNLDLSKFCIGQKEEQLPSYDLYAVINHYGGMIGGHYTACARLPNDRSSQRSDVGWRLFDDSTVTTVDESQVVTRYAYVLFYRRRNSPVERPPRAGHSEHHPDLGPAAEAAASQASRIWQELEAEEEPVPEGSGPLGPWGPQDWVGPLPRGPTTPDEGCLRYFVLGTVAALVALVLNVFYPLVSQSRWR
Procedure, shortened: (§1)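 Labelled DUBs from HEK293T lysate were NeutrAvidin-enriched, digested with LysC and trypsin, and run by diaPASEF LC-MS/MS. Before that, each 495 µg sample in Tris/CHAPS/IGEPAL buffer with protease inhibitors was treated in triplicate with fragment at 200 µM or vehicle for 3 h, then with Biotin-Ahx-Ub-VS at 0.5 µM final for 1 h. Values are average log2 ratios of fragment over vehicle by unpaired t-test, based on global-median-normalised Spectronaut label-free quantities from proteins with ≥2 unique peptides.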

USP22 = target: T2, USP22 (UniProt Q9UPT9)
T2 sequence (whole entry): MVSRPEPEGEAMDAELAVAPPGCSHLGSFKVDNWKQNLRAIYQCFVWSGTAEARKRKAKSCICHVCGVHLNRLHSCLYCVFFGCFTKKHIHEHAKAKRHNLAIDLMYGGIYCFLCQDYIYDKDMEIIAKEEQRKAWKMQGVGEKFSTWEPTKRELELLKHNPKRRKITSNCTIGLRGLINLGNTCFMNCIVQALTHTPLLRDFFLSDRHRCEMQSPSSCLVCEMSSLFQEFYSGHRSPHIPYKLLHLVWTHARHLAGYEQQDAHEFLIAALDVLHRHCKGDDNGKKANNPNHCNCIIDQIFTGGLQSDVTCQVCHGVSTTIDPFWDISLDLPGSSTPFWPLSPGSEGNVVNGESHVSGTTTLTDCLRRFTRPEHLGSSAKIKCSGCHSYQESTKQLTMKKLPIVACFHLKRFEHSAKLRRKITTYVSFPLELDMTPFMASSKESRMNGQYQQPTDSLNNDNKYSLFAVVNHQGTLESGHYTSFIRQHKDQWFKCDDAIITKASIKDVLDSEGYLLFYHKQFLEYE
Procedure, shortened: as §1

USP24 = USP24 (UniProt Q9UPU5)
Sequence of USP24 (Q9UPU5 whole entry): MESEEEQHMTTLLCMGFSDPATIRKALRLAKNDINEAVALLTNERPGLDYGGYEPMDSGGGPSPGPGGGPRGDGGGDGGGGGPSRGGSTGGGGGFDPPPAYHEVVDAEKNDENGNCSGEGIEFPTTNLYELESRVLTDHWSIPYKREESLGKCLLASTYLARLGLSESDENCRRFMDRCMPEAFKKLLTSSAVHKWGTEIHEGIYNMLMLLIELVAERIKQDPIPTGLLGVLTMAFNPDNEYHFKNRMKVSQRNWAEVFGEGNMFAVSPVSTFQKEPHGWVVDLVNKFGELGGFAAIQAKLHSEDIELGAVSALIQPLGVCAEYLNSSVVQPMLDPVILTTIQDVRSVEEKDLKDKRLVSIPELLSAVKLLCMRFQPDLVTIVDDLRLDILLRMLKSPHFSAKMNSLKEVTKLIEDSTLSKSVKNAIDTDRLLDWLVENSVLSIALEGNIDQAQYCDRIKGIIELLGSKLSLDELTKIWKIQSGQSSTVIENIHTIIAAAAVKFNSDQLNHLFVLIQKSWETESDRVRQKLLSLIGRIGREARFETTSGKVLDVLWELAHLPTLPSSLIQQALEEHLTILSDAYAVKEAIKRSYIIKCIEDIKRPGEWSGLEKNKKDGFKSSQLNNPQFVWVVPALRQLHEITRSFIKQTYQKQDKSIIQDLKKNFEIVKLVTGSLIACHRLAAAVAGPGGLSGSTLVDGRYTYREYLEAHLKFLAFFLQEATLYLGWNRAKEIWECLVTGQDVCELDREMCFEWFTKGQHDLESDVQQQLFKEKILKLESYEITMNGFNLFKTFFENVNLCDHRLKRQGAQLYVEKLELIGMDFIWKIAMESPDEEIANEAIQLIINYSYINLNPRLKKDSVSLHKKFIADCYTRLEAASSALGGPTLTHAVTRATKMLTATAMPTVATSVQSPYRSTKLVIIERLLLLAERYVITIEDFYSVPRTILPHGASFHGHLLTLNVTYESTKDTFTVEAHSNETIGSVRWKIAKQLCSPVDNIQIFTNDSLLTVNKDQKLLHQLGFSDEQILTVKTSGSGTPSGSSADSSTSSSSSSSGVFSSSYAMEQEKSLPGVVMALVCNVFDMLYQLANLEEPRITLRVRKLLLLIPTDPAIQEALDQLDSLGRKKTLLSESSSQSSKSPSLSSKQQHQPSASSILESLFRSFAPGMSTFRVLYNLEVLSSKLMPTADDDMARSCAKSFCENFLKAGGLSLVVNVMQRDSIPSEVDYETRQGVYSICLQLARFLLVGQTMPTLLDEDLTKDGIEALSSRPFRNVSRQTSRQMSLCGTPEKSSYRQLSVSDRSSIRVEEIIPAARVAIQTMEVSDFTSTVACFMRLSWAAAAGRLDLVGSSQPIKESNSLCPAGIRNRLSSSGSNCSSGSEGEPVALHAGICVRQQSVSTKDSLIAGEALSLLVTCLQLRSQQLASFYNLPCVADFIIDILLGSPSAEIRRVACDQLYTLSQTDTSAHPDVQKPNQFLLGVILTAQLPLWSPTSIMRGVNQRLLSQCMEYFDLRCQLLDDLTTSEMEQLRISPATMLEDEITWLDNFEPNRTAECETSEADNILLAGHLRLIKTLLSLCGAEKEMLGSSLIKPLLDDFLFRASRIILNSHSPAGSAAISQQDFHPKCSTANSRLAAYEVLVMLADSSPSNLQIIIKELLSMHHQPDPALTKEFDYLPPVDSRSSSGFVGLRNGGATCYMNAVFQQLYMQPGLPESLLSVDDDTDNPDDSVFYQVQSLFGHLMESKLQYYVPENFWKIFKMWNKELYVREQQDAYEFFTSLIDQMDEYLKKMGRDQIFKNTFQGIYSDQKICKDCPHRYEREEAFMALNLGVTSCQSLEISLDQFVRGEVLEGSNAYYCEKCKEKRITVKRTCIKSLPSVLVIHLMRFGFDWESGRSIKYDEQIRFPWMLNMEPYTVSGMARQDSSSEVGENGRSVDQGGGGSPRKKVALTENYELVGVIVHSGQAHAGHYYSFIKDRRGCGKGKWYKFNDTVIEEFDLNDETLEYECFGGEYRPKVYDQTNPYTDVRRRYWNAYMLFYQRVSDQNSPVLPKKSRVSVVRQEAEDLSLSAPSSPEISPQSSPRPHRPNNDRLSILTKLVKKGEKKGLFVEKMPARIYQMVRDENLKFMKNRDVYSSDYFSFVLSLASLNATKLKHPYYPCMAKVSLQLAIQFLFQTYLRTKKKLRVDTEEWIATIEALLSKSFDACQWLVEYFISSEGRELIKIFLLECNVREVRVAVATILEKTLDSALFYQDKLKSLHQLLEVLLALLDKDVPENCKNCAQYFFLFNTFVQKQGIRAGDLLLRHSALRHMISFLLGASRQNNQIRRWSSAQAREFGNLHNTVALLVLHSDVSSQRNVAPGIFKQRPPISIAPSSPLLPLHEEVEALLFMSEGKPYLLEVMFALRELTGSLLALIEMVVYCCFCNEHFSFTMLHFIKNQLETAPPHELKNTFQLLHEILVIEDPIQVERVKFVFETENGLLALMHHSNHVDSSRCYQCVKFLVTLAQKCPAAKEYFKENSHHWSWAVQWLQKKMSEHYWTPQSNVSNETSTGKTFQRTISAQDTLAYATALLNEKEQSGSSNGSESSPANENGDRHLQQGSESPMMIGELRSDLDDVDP
Procedure, shortened: as §1

USP25 = target: T3, USP25 (UniProt Q9UHP3)
T3 sequence (whole entry): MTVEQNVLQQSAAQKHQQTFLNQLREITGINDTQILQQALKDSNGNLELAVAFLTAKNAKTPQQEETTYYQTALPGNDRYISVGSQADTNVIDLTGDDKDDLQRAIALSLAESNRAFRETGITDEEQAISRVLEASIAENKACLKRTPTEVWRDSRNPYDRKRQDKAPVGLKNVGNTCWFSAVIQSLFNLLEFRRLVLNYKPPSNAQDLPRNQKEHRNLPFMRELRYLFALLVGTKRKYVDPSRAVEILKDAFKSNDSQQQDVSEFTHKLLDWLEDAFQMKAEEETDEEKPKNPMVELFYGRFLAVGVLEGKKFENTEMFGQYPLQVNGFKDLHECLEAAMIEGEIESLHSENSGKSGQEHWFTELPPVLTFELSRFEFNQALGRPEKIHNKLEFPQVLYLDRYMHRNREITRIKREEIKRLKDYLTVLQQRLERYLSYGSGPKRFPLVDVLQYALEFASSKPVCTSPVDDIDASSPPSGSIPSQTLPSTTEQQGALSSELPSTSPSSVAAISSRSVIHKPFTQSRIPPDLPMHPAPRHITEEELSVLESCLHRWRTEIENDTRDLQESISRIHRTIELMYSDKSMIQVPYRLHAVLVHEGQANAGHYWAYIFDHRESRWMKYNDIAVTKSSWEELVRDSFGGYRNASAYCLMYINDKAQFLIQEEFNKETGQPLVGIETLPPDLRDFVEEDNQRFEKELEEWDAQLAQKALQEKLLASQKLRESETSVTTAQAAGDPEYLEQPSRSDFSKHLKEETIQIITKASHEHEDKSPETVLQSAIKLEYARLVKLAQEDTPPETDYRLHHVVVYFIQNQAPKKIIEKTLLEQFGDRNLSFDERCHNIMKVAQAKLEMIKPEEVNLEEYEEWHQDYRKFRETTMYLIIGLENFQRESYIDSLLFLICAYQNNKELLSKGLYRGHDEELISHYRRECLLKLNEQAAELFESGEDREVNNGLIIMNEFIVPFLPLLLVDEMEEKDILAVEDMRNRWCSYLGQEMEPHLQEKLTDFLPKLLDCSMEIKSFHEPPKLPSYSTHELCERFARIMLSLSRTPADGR
Procedure, shortened: as §1

USP28 = target: T4, USP28 (UniProt Q96RU2)
T4 sequence (whole entry): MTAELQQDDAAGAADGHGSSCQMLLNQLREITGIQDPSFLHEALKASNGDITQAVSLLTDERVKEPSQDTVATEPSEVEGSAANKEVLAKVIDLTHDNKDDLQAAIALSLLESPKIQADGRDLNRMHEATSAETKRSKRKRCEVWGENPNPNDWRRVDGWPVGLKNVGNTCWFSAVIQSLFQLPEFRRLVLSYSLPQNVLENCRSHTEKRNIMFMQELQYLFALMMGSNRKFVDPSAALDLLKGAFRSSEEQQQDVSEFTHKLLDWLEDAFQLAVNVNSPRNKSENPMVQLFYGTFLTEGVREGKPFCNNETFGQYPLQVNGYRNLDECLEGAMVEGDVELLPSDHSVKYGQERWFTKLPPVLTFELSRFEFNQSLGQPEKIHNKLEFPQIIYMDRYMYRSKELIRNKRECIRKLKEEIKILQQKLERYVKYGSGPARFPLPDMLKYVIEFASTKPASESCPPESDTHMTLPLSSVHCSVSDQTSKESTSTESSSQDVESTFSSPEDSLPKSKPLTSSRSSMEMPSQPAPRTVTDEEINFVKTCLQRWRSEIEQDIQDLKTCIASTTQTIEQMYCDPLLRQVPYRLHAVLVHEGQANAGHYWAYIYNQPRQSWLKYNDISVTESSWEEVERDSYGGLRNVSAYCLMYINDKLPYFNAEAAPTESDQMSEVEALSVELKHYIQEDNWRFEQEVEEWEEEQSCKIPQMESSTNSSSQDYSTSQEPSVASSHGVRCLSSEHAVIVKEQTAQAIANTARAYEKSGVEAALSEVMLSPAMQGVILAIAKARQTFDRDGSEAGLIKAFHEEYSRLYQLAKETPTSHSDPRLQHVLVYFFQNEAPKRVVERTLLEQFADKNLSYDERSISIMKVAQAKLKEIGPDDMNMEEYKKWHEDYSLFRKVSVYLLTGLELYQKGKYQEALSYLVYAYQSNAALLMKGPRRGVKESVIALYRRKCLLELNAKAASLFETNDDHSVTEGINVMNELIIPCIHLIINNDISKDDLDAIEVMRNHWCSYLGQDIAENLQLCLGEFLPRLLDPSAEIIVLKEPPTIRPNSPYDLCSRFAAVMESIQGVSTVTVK
Procedure, shortened: as §1

Measured: log2 ratio of Biotin-Ahx-Ub-VS probe labelling

CC(NC(=O)CCl)c1ccc2[nH]ncc2c1 (stereo not given)
inactive: USP19 -0.529 | USP22 0.0735 | USP24 -0.886 | USP25 -0.509 | USP28 -0.901
